Inhibition data for 62 compounds are collected here from PubChem BioAssay AID612 (The Scripps Research Institute Molecular Screening Center, 2007).

As a reminder, the inhibition is the drop in the measured response relative to a control, in per cent.

Molecules are shown by their SMILES. Screen size: about 62,000 compounds; about 420 (0.68%) were called active. This is one part of a sample in which actives are shown more often than they occur.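 Rule for the calls: active = inhibition above the mean of all tested compounds plus 3 SD (cut at about 43% in these data); inactive = the rest.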

In this experiment the target is 5-hydroxytryptamine receptor 1A (Homo sapiens) (UniProt P08908). Nature of the experiment: blockade of serotonin HTR1A receptor – cell-based, CHO, Ga15 NFAT-bla reporter, primary screen (AID 612).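 Note: receptor stimulated by 5-CT agonist at 100 nM near EC80; beta-lactamase reporter measured by ratiometric fluorescence of a cleavable substrate.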 The conditions noted are these: CHO 5-HT1a Ga15 NFAT-bla reporter, antagonist mode; at 10 µM; stronger effect = higher value.
5-hydroxytryptamine receptor 1A (Homo sapiens), sequence (P08908 whole entry, looked up): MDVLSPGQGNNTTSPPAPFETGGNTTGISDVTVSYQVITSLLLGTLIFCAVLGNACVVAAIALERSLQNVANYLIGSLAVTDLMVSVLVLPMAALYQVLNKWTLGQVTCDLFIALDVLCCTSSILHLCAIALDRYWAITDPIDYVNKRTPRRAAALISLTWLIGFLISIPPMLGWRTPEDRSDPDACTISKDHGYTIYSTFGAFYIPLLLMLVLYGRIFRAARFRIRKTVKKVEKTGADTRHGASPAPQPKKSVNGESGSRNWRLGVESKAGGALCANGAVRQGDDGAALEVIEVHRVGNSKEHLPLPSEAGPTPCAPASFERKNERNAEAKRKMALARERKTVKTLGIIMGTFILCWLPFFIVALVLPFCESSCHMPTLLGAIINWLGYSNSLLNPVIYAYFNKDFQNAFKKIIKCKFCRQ
On to `C=CCSc1nnc(Cn2c(=O)sc3ccccc32)n1C`, for which the inhibition is -0.5% (inactive).

Turning to `Nc1ccc(-c2nnc(-c3ccc(-c4ccccc4)cc3)o2)cc1`, the inhibition was 62.6% (active).

With `CCn1c(SCC(=O)Nc2nccs2)nnc1-c1ccncc1`, the inhibition was -5% (inactive).

As to `COc1ccc(O)c(C=Nc2cc(C)on2)c1`, the inhibition is 4.6% (inactive).

In the case of `CCOC(=O)CSc1nc2c(c(=O)n(C)c(=O)n2C)n1Cc1ccccc1F`, the inhibition is -3.1% (inactive).

On to `O=C(COc1ccc(S(=O)(=O)NCCc2ccccc2)cc1)N1CCCC1`, for which the inhibition was -0.2% (inactive).

With `COc1ccc(C2OC(=O)CC2C(=O)NC(C)C)cc1` (configuration not stated), the inhibition is -3.4% (inactive).

As to `O=c1cc(CSc2ccc(Cl)cc2)nc(N2CCOCC2)[nH]1`, the inhibition is -13.7% (inactive).

Turning to `COc1ccc(CCN(C)CCN2C(=O)c3ccccc3C2=O)cc1OC`, the inhibition was -14.2% (inactive).

With `CCn1nnc(NC(=O)c2cc(Cl)c(OC)c(Cl)c2)n1`, the inhibition is -4.7% (inactive).

Take `Cc1nc(C)c2c(c1C(F)(F)F)-c1ccccc1C2(F)F`: the inhibition was -9.3% (inactive).

For the compound `CCc1nnc(NC(=O)c2nc3nccc(C)n3n2)s1`, the inhibition is -1.7% (inactive).

For `CCCCn1c(SCC(=O)N2CCC(C(=O)OCC)CC2)nc2cc(S(N)(=O)=O)ccc21`, the inhibition is 5.5% (inactive).

With `CN(C)/C=C1\C=C(c2ccccc2)OC1=O`, the inhibition was -8.2% (inactive).

For the compound `CC(C)COC(=O)c1ccc(NC(=O)C2C3C=CC(C3)C2C(=O)O)cc1` (configuration not stated), the inhibition was 4.8% (inactive).

Consider `COc1ccc(CCN(C)C(=O)C2CCCN(Cc3ccc(OC)c(OC)c3)C2)cc1OC` (configuration not stated), for which the inhibition is 14.7% (inactive).

Consider `O=C(Nc1ccc(-c2nnc(-c3ccccc3)o2)cc1)c1ccc(Br)o1`, for which the inhibition is -16.4% (inactive).

For the compound `COc1ccc(S(=O)(=O)N2CCOCC2)cc1C(=O)Nc1nc2ccccc2s1`, the inhibition was -17.7% (inactive).

On to `CCOc1ccccc1C1NC(=O)NC(C)=C1C(=O)OCc1ccco1` (configuration not stated), for which the inhibition is -4.6% (inactive).

With `COc1nc(NCc2ccc(Cl)cc2)nc(OC)n1`, the inhibition is -1.3% (inactive).

As to `CCOC(=O)CN1CC23C=CC(O2)C(C(=O)Nc2ccc(F)cc2)C3C1=O` (configuration not stated), the inhibition was -5.1% (inactive).

On to `CCN1CCN(c2c(Cl)cccc2NC(=O)c2ccc(Br)o2)CC1`, for which the inhibition is 63.5% (active).

For `CCOC(=O)N1CCN(C(=O)C2CCCN(c3ncnc4c3sc3cccc(F)c34)C2)CC1` (configuration not stated), the inhibition was 7.8% (inactive).

Turning to `CCOc1ccc(-c2cn(S(=O)(=O)c3cccc4nsnc34)nc2N)cc1`, the inhibition is 11.8% (inactive).

For `Cc1ccc(-c2noc(CN3CCN(Cc4ccccc4)CC3)n2)cc1`, the inhibition is -3.3% (inactive).

With `CCOC(=O)c1cnc(-n2nc(C)cc2C)nc1Nc1cccc(C(C)=O)c1`, the inhibition was 12.1% (inactive).

`c1ccc(-n2ncc3c2ncn2c(C4CCCCC4)nnc32)cc1`: the inhibition was -3.1% (inactive).

For the compound `Cc1ccc(S(=O)(=O)N2CCOCC2)cc1C(=O)NCc1ccc(F)cc1`, the inhibition is 3.3% (inactive).

As to `C=CCn1c(SCn2nnc3ccccc3c2=O)nnc1-c1ccc(Cl)cc1`, the inhibition was -2.8% (inactive).

With `O=C(Cn1cnc2c(nnn2Cc2ccc(F)cc2)c1=O)NCc1ccc2c(c1)OCO2`, the inhibition was 2% (inactive).

`Cc1ccc(C(=O)NC2CCN(C(=O)N3CCOCC3)CC2)cc1`: the inhibition is -11.8% (inactive).

Turning to `O=C(Nn1cc(C(=O)N2CCN(c3ccccc3F)CC2)c2ccccc2c1=O)c1cnccn1`, the inhibition was 0.3% (inactive).

For `COc1ccc(OC)c(C(=O)CSc2nnc(-c3cccs3)o2)c1`, the inhibition is -4.9% (inactive).

On to `C=CCNc1nnc(C)c2ccccc12`, for which the inhibition is 0.9% (inactive).

For the compound `COc1ccccc1N1CCN(C(=O)CN(Cc2ccc(Cl)cc2)S(C)(=O)=O)CC1`, the inhibition is 17.7% (inactive).

Turning to `COC(=O)Cc1c(C)c2ccc(OCC(=O)NCc3ccc4c(c3)OCO4)cc2oc1=O`, the inhibition is 12.5% (inactive).

Take `CCOCCCN1C(=O)CN(C2CCCCC2)C(=O)C1c1ccc(OCC)c(OC)c1` (configuration not stated): the inhibition was 4.5% (inactive).

Regarding `CCOC(=O)N1CCC(Nc2c(NCCN3CCN(c4cccc(Cl)c4)CC3)c(=O)c2=O)CC1`, the inhibition is 1.9% (inactive).

On to `O=C(OCC(O)C(O)COC(=O)c1ccccc1)c1ccccc1` (configuration not stated), for which the inhibition was -11.9% (inactive).

On to `COc1cc2[nH]c(=S)n(CCN3CCCCC3C)c(=O)c2cc1OC` (configuration not stated), for which the inhibition is 2.5% (inactive).

Consider `CS(=O)(=O)c1ccc2nc(NC(=O)C3C4C=CC(C4)C3C(=O)O)sc2c1` (configuration not stated), for which the inhibition is -0.7% (inactive).

For the compound `CCOC(=O)c1ccc(N2C(=O)CC(N3CC(C)OC(C)C3)C2=O)cc1` (configuration not stated), the inhibition is 14% (inactive).

For `O=S(=O)(Nc1nccs1)c1ccc2c(c1)OCCO2`, the inhibition is -0.3% (inactive).

As for `Nc1nonc1-c1nc2ccccc2n1CCC(=O)O`, the inhibition was -21.2% (inactive).

`CCOc1ccc(Cn2nnc(C(=O)NCc3ccccc3)c2N)cc1`: the inhibition was 10.3% (inactive).

Turning to `COc1ccccc1C(=O)Oc1ccc(N2C(=O)CCC2=O)cc1`, the inhibition was -3.5% (inactive).

As to `Cc1ccc(CNC(=O)CCCNC(=O)c2ccc(Cl)cc2)n1C`, the inhibition is -4.8% (inactive).

On to `CCn1c(=O)cc(OCC(=O)NCCCN2CCN(c3cccc(Cl)c3)CC2)c2ccccc21`, for which the inhibition is 50.4% (active).

For the compound `Cc1ccc(C)c(NC(=O)C2CC(=O)N(C(C)C)C2)c1` (configuration not stated), the inhibition was -1.5% (inactive).

As for `COc1ccc(-c2ccc(Nc3ccc(S(=O)(=O)N4CCCC4)cc3)nn2)cc1OC`, the inhibition is -0.9% (inactive).

On to `CCC(C)NC(=O)N[C@@H](CCSC)C(=O)O` (some centres not stated), for which the inhibition is -11.6% (inactive).

With `O=C(CSCc1cccs1)N1CCCC1`, the inhibition was -5.9% (inactive).

In the case of `Cc1noc(C)c1S(=O)(=O)N(CC(=O)Nc1ccc2c(c1)OCCO2)c1ccc(C(C)C)cc1`, the inhibition is 2% (inactive).

In the case of `O=C(C1=C(O)C(=O)N(c2ncccn2)C1c1cccs1)c1ccco1` (configuration not stated), the inhibition was 11.8% (inactive).

For the compound `O=C(O)c1cscn1`, the inhibition was -20.4% (inactive).

As for `COc1ccccc1-n1nnnc1S(=O)(=O)Cc1ccc(Cl)cc1`, the inhibition was 82.7% (active).

`CC(c1cccnc1)N(CCN(C)C)C(=O)Nc1ccc(Cl)c(Cl)c1` (configuration not stated): the inhibition is 3.9% (inactive).

In the case of `Cc1ccc(N2C(=O)c3ccccc3C2(O)c2ncc[nH]2)cc1` (configuration not stated), the inhibition was 3.5% (inactive).

In the case of `c1csc(CN2CCN(Cc3cccs3)C2c2cccs2)c1`, the inhibition is 78.7% (active).

Take `CCCCOc1ccc(C(C)(O)CCN2CCOCC2)cc1` (configuration not stated): the inhibition is 8.9% (inactive).

Take `COc1ccc(OC)c(S(=O)(=O)N(C)CC(=O)N2CCN(c3ccccc3)CC2)c1`: the inhibition is -11.1% (inactive).

Take `Cc1cc(NC(=O)CCC(=O)N(c2cccc(F)c2)C(C(=O)NC2CCCC2)c2ccncc2)no1` (configuration not stated): the inhibition is -3.5% (inactive).
